Assay outcomes deposited in PubChem BioAssay by several laboratories.
Only some compounds are listed: those with a hit (about 1.8% of all), similar ones and a draw of the others.
PrPC TRFRET = inhibitors of human cell surface prion protein PrPC, primary screen, cell-based, TR-FRET. Major prion protein (Homo sapiens), P04156. TR-FRET read-out. inhibition, % at 13.8 µM. 370,000 compounds, 0.43% hits. AID 720596, 2013; in the data active means inhibition above about 24%
SSB-PriA inh = inhibitors of Klebsiella pneumoniae PriA binding to SSB C-terminal tail, primary screen, biochemical, AlphaScreen. PriA–SSB C-terminal tail interaction (Klebsiella pneumoniae). AlphaScreen SSBct-PriA binding, biotinylated peptide. inhibition, % at 33 µM. 430,000 compounds, 0.6% hits. AID 1272365, 2023; in the data active means inhibition mostly above about 37%, no sharp cut-off; inactive means mostly below about 20%
PrP UTR inh = inhibition of PrP 5' UTR reporter expression; cell-based PrP 5' UTR mRNA reporter, plate reader; inhibition, % (concentration not given with the values); 340,000 compounds, 0.35% hits; AID 488862, 2010; in the data active means inhibition above about 52%
PfHsp40 rescue = rescue of yeast from PfHsp40 toxicity, primary screen, S. cerevisiae, ATP luminescence; 340,000 compounds, 0.68% hits; S. cerevisiae expressing PfHsp40, growth rescue; AID 504582, 2011; growth rescue, % at 12.5 µM; in the data active means growth rescue above about 28%, passing the limit was not always enough;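 further: yeast W303a lacking pdr1 and pdr3 grown in galactose medium; growth measured after three days at 30 °C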
MazF activator = activators of E. coli MazEF toxin-antitoxin RNase, primary screen, biochemical, fluorescence, uHTS | FAM/BHQ RNA-DNA oligo cleavage fluorescence, 5 h | activation, % at 20 µM | 350,000 compounds, 0.32% hits | Endoribonuclease toxin MazF (Escherichia coli (strain K12)), P0AE70; in the data active means activation above about 50%
Target sequence (P0AE70 whole entry, looked up): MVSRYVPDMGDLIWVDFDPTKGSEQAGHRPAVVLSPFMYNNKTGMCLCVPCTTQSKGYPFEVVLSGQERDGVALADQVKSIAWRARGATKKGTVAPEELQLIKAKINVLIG
Each line names hits and unclear results; the compound was inactive in the other large screens.

CC(C(=O)Nc1ccc(F)c(F)c1F)N(C)CC(=O)Nc1ccccc1Br (centres undefined)	none
Cc1nnsc1C(=O)N1CCN(CC(O)c2ccco2)CC1 (centres undefined)	none (no result: PrPC TRFRET, PrP UTR inh, PfHsp40 rescue, MazF activator)
O=C(NC(=S)Nc1cc([N+](=O)[O-])ccc1O)c1cccnc1	PrP UTR inh 55
CCN(C(=O)Cn1cnc2c1c(=O)n(C)c(=O)n2C)C1CCS(=O)(=O)C1 (centres undefined)	none
O=C(NC(=S)NNC(=O)c1ccccc1O)c1cccnc1	SSB-PriA inh 62
CCN1CCCc2cc(CCNC(=O)NC(C)(C)C)ccc21	SSB-PriA inh 44.0 (no result: PrPC TRFRET, PrP UTR inh, PfHsp40 rescue, MazF activator)
COC(=O)c1ccc(CN2C(=O)c3ccccc3C2=O)cc1	none
OC(c1ccc(F)c(F)c1)c1nc(-c2cncnc2)cs1 (centres undefined)	none (no result: SSB-PriA inh, PrP UTR inh, PfHsp40 rescue, MazF activator)
CSc1cccc(NC(=O)c2cnn3ccccc23)c1	none
COc1ccc(N/C=C/C(=O)c2ccc(OC)c(OC)c2)cc1	none
O=C(N/N=C/c1ccncc1)c1cc2ccccc2cc1O	PfHsp40 rescue 187 (no result: SSB-PriA inh)
C[C@H]1COC2=C1C(=O)C(=O)c1c2ccc2c1CCCC2(C)C	PfHsp40 rescue 72 (no result: PrPC TRFRET)
CCOc1ccc(CN(C)C(=O)c2cccnc2OCC)cc1OC	none
O=C(Nc1ccc(-c2ccc3nnc(-c4ccccn4)n3n2)cc1)c1ccc(Cl)nc1	none (no result: PrPC TRFRET, PrP UTR inh, PfHsp40 rescue, MazF activator)
Cc1cccc(C(=O)CC(=O)c2cc(Cl)ccc2O)c1	PfHsp40 rescue 81.8 (no result: PrPC TRFRET)
CCN(CC)c1ccc(/C=N/Nc2ccc(C)cc2)c(O)c1	PrPC TRFRET 25.2 (no result: SSB-PriA inh)
O=c1/c(=C/c2ccc(F)cc2F)sc2nc3ccccc3n12	SSB-PriA inh 40.0 (no result: PrPC TRFRET, PrP UTR inh, PfHsp40 rescue, MazF activator)
Cn1nc(C(F)(F)F)c(C=NOCc2c(Cl)cccc2Cl)c1Cl	none (no result: PrPC TRFRET, PrP UTR inh, PfHsp40 rescue, MazF activator)
O=C(COC(=O)C1COc2ccccc2O1)Nc1cccc(F)c1 (centres undefined)	none
CCOC(=O)CSc1nnc(CNC(=O)c2cc(OC)c(OC)c(OC)c2)n1C	none (no result: PrPC TRFRET)
CCCCCCCC(=O)N/N=C/c1ccc(Sc2cccc3cccnc23)o1	SSB-PriA inh active (no result: PrPC TRFRET, PrP UTR inh, PfHsp40 rescue, MazF activator)
CCOc1ccc(C(=O)c2c(N)c(C(=O)Nc3ccc(Br)cc3)c3ccccn23)cc1	none (no result: PrPC TRFRET, PrP UTR inh, PfHsp40 rescue, MazF activator)
COc1cc(-c2noc(C)c2C#Cc2ccc(N)cc2)cc(OC)c1OC	PrP UTR inh 65
CC(C)(C)NC(=O)C(c1cccs1)N(C(=O)C(=O)NC1CCCC1)c1ccccc1F (centres undefined)	none
Cc1cc2cc(CNC(=O)NC3CCCCC3)ccc2[nH]1	SSB-PriA inh 53
COc1ccccc1N=Nc1ccc(O)c2ncccc12	none
C=CCOc1cccc(C2C(C(=O)c3ccc(C)o3)=C(O)C(=O)N2c2nccs2)c1 (centres undefined)	MazF activator active
COc1ccccc1C(=O)NNC(=S)NC(=O)c1cc(OC)c(OC)c(OC)c1	PfHsp40 rescue 62
CC(C)c1cc(N2CCN(C(=O)c3ccco3)CC2)n2c(nc3ccccc32)c1C#N	none
O=[N+]([O-])c1cc(Cc2ccccc2)cc(C=Nc2ccc(N3CCOCC3)cc2)c1O	PfHsp40 rescue 274 (no result: PrPC TRFRET)
COc1ccc(NC(=O)CN(C)C(=O)C(CCSC)NC(=O)c2ccccc2)cc1 (centres undefined)	none
C[C@@]12C(=O)Nc3ccc(Br)cc3C(=O)N1[C@H]1c3ccccc3OC[C@@H]1[C@@H]2c1ccccc1	PfHsp40 rescue 128 (no result: PrPC TRFRET)
Cc1noc(C)c1NC(=O)N(C)C[C@H]1Oc2c(cccc2N(C)C)C(=O)N([C@H](C)CO)C[C@@H]1C	none
Cc1ccc(C)c(N=Nc2nc3ccccc3n2C)c1	none
Cc1nnc(NC(=O)Cc2cc(-c3ccc4c(c3)C[C@H](C)O4)on2)s1	none (no result: PrPC TRFRET, PrP UTR inh, PfHsp40 rescue, MazF activator)
COc1ccc(-c2cn3c(C)c(C(=O)N(Cc4ccccc4)c4ccccc4)sc3n2)cc1	none (no result: PrPC TRFRET, PrP UTR inh, PfHsp40 rescue, MazF activator)
Fc1ccc2nc3[nH]c4ccccc4c3nc2c1	PfHsp40 rescue 47
CCOc1ccc2c(c1)C(=O)c1cc(OCC(=O)O)ccc1-2	none
O=C1CC(N2CCCCCC2)C(=O)N1c1ccc2c(c1)OCO2 (centres undefined)	PfHsp40 rescue 78
Cc1ccccc1S(=O)(=O)Cc1ccc(C(=O)NC2CCC(C)CC2)o1 (centres undefined)	none
C[C@@H]1CCCCCCCCC(=O)OCCN[C@H](C)CCCCCCCCC(=O)OCCN[C@H](C)CCCCCCCCC(=O)OCCN1	PfHsp40 rescue 41 (no result: PrPC TRFRET)
Cc1cccc(C(=O)N[C@H](C(=O)Nc2ncc(C)s2)C(C)C)c1	PrPC TRFRET 41.0
